# Screening results (PubChem)
# Tau fibril FP = inhibitors of human tau fibril formation; AID 1468; 0.39% of 280,000 active; K18 P301L tau heparin fibrillization, Alexa594 FP, 6 h; Potency, µM (highest dose often 57.7 µM), actives largely listed as inhibitors; also: nearly all actives have a fitted effect of over 55% in size
# Target sequence (P10636 561-689 P618L limits assumed): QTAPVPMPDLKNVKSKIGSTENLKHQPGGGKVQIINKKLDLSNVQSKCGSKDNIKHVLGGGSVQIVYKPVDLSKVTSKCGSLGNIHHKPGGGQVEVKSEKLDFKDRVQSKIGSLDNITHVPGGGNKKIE
#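 K18 P301L tau (15 uM unlabeled/0.24 uM Alexa 594-labeled, final) + compound + heparin 20 uM final; 100 mM NaOAc pH 7; 6 hr 37 C; ThT 30 uM final added, 1 hr RT; FP ex 555/em 632 nm.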
# Coupling enz = counter-screen for Giardia aldolase inhibitors: coupling enzyme system; coupling enzyme system counterscreen, AmpLite Red fluorescence; activity change, negative = inhibition, % at 58.2 µM, hits read low; 0.67% of 290,000 active; in the data active = activity change below about -30%
#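 Coupling enzymes only (glyceraldehyde-3-phosphate) + compound, at 57.5 uM final, 10 min RT; add substrate/coupling/AmpLite Red mix, 20 min RT; fluorescence ex 525/em 598 nm. Actives flag coupling-system interference.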
# Sfp inh = Sfp phosphopantetheinyl transferase inhibition | Q9F4F7 | Biochemical Sfp PPTase activity, qHTS | Potency, µM, hits mostly inhibitors | 3.5% of 310,000 active | AID 1490;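 also: the enzyme is Sfp with the accession as filed and its product quenches rhodamine fluorescence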
#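 Buffer: 50 mM Hepes-Na pH 7.6, 10 mM MgCl2, 0.01% Nonidet P-40, 0.01% BSA. Enzyme 15 nM, pre-exposed to compound 15 min; substrates then added and fluorescence change tracked over 30 min.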
# Tau fluor counter = counter-screen for tau fibril formation inhibitors | AID 1463 | tau K18 P301L Alexa594 fluorescence, heparin fibrillization | Potency, µM (top dose mostly 57.7 µM) | 0.93% of 280,000 active; also: nearly all actives have a fitted effect of over 55% in size
#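 Human tau K18 P301L (15 uM unlabeled, 0.24 uM Alexa 594-labeled) in 100 mM sodium acetate pH 7 with 20 uM heparin, 6 hr at 37 C. ThT 30 uM added, 1 hr ambient; Alexa 594 FP and total fluorescence read at 555/632 nm.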
# Tau fibril ThT = inhibitors of human tau fibril formation, thioflavin T binding; Potency, µM (doses to about 57.4 µM), hits mostly inhibitors; P10636; recombinant tau K18 P301L (four-repeat tau fragment), heparin-induced fibrillization, ThT fluorescence; 2.1% of 270,000 active; also: nearly all actives have a fitted effect of over 55% in size
#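 Heparin-induced fibrillization of the P301L-mutant K18 repeat-domain fragment of human tau was followed by ThT binding in quantitative high-throughput format.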
# Numbers stand for hits; – = inactive; ? = inconclusive; · = no result given; [ ] = dose if it differs, or a comment. The list is not random: actives were taken first. Their share in the collection is about 5.2%. Unless noted, calls follow the shape of the dose curve; as a rule, active = well fitted curve in the direction sought with a large enough effect; inconclusive = small, poorly fitted or top-dose-only effect, or another doubt; inactive = no such curve, though single readings can be large; an effect the other way counts as inactive or inconclusive.
SMILES,Tau fibril FP,Coupling enz,Sfp inh,Tau fluor counter,Tau fibril ThT
CC(C)OC(=O)c1cccc(NC(=O)Cn2nnc3sc4c(c3c2=O)CCCC4)c1,?,·,·,?,–
CCOC(=O)c1c(C)[nH]c(C(=O)CN2CCN(CC)CC2)c1C,–,–,79.4µM,–,·
S=C(Nc1ccccc1)Nc1ccc2cn[nH]c2c1,–,-39,–,?,8.9µM
Nc1ccc2oc(Cc3ccc(Cl)cc3)nc2c1,?,·,·,?,22µM
Cn1c(SCC(=O)c2ccc3c(c2)Cc2ccccc2-3)nnc1-c1cccc(N)c1,–,–,–,–,–
CC(C)=CCC/C(C)=C\COc1c2ccoc2cc2oc(=O)ccc12,?,–,?,–,–
Cc1ccc(S(=O)(=O)N2CCCC2C(=O)OCc2ccco2)cc1 (stereo unspecified),?,–,?,–,28µM
COC(=O)c1c(SCC(=O)Nc2cc(F)ccc2F)[nH]c2ccc(C)cc2c1=O,–,·,·,?,7.1µM
CCOC(=S)N/C(=N\S(=O)(=O)c1ccc(C)cc1)c1ccccc1,–,–,22µM,–,–
CCNC(=S)NS(=O)(=O)c1ccccc1,–,–,79µM,–,–
Cc1ccc(N2CCN(c3ccc(NC(=O)CCC(=O)O)cc3)CC2)cc1,–,–,–,–,?
COc1ccc(NC(=O)CSc2nc(-c3ccc(OC)cc3)[nH]c2-c2ccc(F)cc2)cc1,–,·,·,?,–
Cc1ccc2cc(CN(C(=O)c3ccco3)c3ccccc3C)c(=O)[nH]c2c1,–,–,50µM,–,–
O=C(Nc1ccccc1)C12CC1/C(=N\O)c1ccccc1O2 (stereo unspecified),–,·,–,–,–
O=C(N/N=C/C=C/c1ccc([N+](=O)[O-])cc1)C1COc2ccccc2O1 (stereo unspecified),–,–,–,16µM[quencher],4.5µM
CC(=O)c1c(O)ccc2c(-c3ccccc3)cc(=O)oc12,–,–,–,–,–
CSC(=NC#N)N1CCN(C(=NC#N)SC)CC1,–,–,–,–,–
COc1cccc(-c2ccc3c(N)c(C(=O)NCc4ccc(Cl)cc4)sc3n2)c1,–,·,·,4.5µM[quencher],?
Cc1cc(C)c(O)c(-c2cc(C(=O)Nc3ccc(S(=O)(=O)N4CCOCC4)cc3)[nH]n2)c1,?,–,–,14µM[quencher],–
COc1ccc(Br)cc1CNC(=O)c1ccc2c(c1)nc1n2CCCCC1,–,·,·,–,?
CCc1ccc(NS(=O)(=O)c2ccc3[nH]cc(C(=O)NCc4ccc(C)cc4)c(=O)c3c2)cc1,3.5µM,·,·,?,–
COc1ccc(S(=O)(=O)/N=C2/NC(=O)/C(=C\c3cc(OC)c(OC)cc3[N+](=O)[O-])S2)cc1,–,–,–,?,22µM
COc1ccccc1C(=O)Nc1ccc2oc(-c3ccc(F)cc3)nc2c1,–,–,50.1µM,–,?
O=C(CN1C(=O)/C(=C/c2ccc(Cl)cc2)SC1=S)NC1C=CS(=O)(=O)C1 (stereo unspecified),·,–,40µM,·,·
CCOC(=O)c1c(NC(=O)c2nn(CC)cc2Br)sc(C)c1C,–,–,?,–,–
SMILES,Tau fibril FP,Coupling enz,Sfp inh,Tau fluor counter,Tau fibril ThT
COc1cccc(-c2ccc3c(N)c(C(=O)Nc4cc(F)ccc4F)sc3n2)c1,–,·,·,?,?
c1cc2c3c(cccc3c1)C(N1CCOCC1)=N2,–,-51,–,–,–
C=CCNc1sc(C(=O)c2ccccc2)c(N)c1-c1nc2ccccc2s1,–,–,20µM,–,–
COc1ccccc1CNC(=O)CCNS(=O)(=O)c1ccc2c(c1)CCCC(=O)N2,–,·,·,–,–
CCOc1ccccc1CNC(=O)Cn1c(-c2ccccc2)cc(C(C)=O)c1C,–,·,·,–,–
N#Cc1c(N)sc(=S)c2c1CCCCC2,?,-32.7,5.01µM,?,12.6µM
CC(C)CN1CCc2nc(Nc3ccc(F)cc3F)ncc2C1,–,·,·,–,–
COC(=O)C(/C=C/C(C)Cc1cc(Br)cc(OCc2ccccc2)c1OC)OCc1ccccc1 (stereo unspecified),–[11.6 µM],–,–,–[11.6 µM],–[11.5 µM]
CC1CCN(S(=O)(=O)c2ccc3[nH]ccc3c2)CC1,–,·,·,–,–
